16 compounds from PubChem BioAssay (NCATS) can be followed below.

Results filed as inconclusive are left out. Activity calls are given as the source filed them. Calls come from the whole dose curve; as a rule, active = well fitted curve in the direction sought with a large enough effect; inconclusive = small, poorly fitted or top-dose-only effect, or another doubt; inactive = no such curve, though single readings can be large; an effect the other way counts as inactive or inconclusive.

The target in experiment [1] is Voltage-gated inwardly rectifying potassium channel KCNH2 (Homo sapiens) (UniProt Q12809). In words: qHTS Assay for Small Molecule Inhibitors of the Human hERG Channel Activity (AID 588834).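 Note: lower thallium flux fluorescence means stronger hERG block; nearly all actives have a fitted effect of over 50% in size.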 Note: potency is the fitted concentration of half-maximal effect. Put shortly: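 Measured: FluxOR fluorescence after thallium stimulation in U2OS cells transduced with hERG by baculovirus. Compounds pre-incubated around 10 min; medium Opti-MEM with 2% FCS. AC50 from Hill equation.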

The target of experiment [2] is Luciferin 4-monooxygenase (Photinus pyralis) (UniProt P08659). In words: Biochemical firefly luciferase enzyme assay for NPC (AID 624030).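 Note: purified P. pyralis luciferase at 10 nM with luciferin and ATP substrate; series mostly up to about 59 µM; nearly all actives have a fitted effect of over 70% in size.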 Put shortly: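 Purified P. pyralis luciferase at 10 nM in 50 mM Tris Acetate (final), luminescence read within 5 minutes of enzyme addition to compounds. Activity normalised to PTC124 versus DMSO; concentration-response curves classed by r2, magnitude and activity.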

Experiment [3] is described as follows: S16 Schwann cell viability assay (CellTiter-Glo assay) (AID 624031).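 Note: cellular ATP luminescence as a viability measure; series mostly up to about 58 µM; nearly all actives have a fitted effect of over 70% in size.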 The method, boiled down: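 Native S16 rat Schwann cells, 500-750 cells/well in DMEM with 10% FBS, dosed with compound after overnight culture and incubated 24h at 37 degree Celsius/5% CO2. Viability by CellTiter-Glo luminescence; % activity normalized to no-cell wells and DMSO-treated cells.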
(In ATP-based viability assays light output follows the ATP content of the culture.)

Voltage-gated inwardly rectifying potassium channel KCNH2 (Homo sapiens), sequence (Q12809 whole entry, looked up): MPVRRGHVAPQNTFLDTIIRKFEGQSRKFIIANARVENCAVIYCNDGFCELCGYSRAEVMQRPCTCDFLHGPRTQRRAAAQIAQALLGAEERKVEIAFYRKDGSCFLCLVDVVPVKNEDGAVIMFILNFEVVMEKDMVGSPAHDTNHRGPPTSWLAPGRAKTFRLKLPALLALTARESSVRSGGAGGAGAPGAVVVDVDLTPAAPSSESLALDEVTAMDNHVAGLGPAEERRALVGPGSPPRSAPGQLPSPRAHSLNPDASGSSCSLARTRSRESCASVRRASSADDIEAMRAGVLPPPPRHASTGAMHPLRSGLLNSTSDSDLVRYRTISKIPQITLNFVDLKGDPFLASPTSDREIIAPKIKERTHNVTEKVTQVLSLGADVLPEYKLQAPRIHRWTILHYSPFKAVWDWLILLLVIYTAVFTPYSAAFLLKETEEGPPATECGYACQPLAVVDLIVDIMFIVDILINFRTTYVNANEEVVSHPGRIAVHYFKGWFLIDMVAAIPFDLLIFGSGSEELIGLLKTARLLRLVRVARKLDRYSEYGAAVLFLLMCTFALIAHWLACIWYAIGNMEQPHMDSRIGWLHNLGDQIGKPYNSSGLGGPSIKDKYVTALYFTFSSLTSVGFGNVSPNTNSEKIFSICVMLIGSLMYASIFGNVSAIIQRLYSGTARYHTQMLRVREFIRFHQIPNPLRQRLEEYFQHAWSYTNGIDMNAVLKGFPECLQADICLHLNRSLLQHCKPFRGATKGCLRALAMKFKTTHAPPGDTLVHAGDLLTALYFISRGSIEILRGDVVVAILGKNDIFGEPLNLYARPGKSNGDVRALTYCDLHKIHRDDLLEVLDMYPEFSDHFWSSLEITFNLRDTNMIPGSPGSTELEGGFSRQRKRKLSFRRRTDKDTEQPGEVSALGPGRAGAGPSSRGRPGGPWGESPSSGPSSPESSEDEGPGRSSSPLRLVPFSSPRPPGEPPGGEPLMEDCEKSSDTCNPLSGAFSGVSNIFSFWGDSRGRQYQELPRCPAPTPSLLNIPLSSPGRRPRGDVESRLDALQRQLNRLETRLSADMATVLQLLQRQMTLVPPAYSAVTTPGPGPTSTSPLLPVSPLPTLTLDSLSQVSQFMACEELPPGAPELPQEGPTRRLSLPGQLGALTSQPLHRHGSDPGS
Luciferin 4-monooxygenase (Photinus pyralis), sequence (P08659 whole entry, looked up): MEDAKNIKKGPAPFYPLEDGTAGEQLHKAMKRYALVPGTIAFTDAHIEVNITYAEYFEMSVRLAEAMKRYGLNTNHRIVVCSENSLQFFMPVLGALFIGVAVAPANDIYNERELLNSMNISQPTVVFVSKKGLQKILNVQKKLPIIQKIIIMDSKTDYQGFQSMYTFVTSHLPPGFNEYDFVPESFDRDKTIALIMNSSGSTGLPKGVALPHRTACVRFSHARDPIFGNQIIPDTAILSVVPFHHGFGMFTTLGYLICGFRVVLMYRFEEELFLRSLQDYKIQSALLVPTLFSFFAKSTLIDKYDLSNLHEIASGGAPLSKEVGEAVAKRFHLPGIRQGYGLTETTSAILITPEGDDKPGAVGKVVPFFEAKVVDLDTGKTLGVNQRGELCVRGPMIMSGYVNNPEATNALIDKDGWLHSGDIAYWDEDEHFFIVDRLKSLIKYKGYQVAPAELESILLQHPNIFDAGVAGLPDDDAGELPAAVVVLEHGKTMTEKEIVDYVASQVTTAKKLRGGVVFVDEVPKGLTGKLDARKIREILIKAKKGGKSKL

On to `C[C@H]1O[C@@H](n2cc(F)c(=O)[nH]c2=O)[C@H](O)[C@@H]1O`, for which the Potency entry in experiment [1], in experiment [2] and in experiment [3] was “inactive” in each case.

Turning to `CC(C)(C)C(=O)NCCCC(=O)O`, the Potency result in experiment [1], in experiment [2] and in experiment [3] was “inactive” throughout.

For `CCN(CC)CCNC(=O)c1cc(Cl)c(N)cc1OC`, the Potency result in experiment [1], in experiment [2] and in experiment [3] was “inactive” in each case.

Take `O=C(O)COc1nn(Cc2ccccc2)c2ccccc12`: the Potency entry in experiment [1], in experiment [2] and in experiment [3] was “inactive” in each case.

As for `CC(=O)c1ccc2c(c1)N(CCCN(C)C)c1ccccc1S2`, the Potency in experiment [1] was 4.47 µM (active). The Potency result in experiment [2] and in experiment [3] was “inactive” throughout.

Regarding `Nc1ccc(S(=O)(=O)Nc2ccc(Cl)nn2)cc1`, the Potency result in experiment [1], in experiment [2] and in experiment [3] was “inactive” each time.

Turning to `O=c1cc[nH]c(=O)[nH]1`, the Potency entry in experiment [1], in experiment [2] and in experiment [3] was “inactive” throughout.

As to `CCCOC(=O)c1ccccc1`, the Potency entry in experiment [1], in experiment [2] and in experiment [3] was “inactive” throughout.

`Cc1ccc2nc(N)[nH]c(=O)c2c1Sc1ccncc1`: the Potency entry in experiment [1], in experiment [2] and in experiment [3] was “inactive” in each case.

For `CCC(=O)c1ccc(O)cc1`, the Potency result in experiment [1], in experiment [2] and in experiment [3] was “inactive” each time.

Regarding `CCOc1ccc2ccccc2c1C(=O)N[C@@H]1C(=O)N2[C@@H]1SC(C)(C)[C@@H]2C(=O)O`, the Potency entry in experiment [1], in experiment [2] and in experiment [3] was “inactive” in each case.

Consider `COc1ccc2c(c1)C(=O)N(CCc1ccc(S(=O)(=O)NC(=O)NC3CCCCC3)cc1)C(=O)C2(C)C`, for which the Potency result in experiment [1], in experiment [2] and in experiment [3] was “inactive” each time.

Turning to `COc1cc2[nH]c(=O)[nH]c(=O)c2cc1OC`, the Potency entry in experiment [1], in experiment [2] and in experiment [3] was “inactive” each time.

Turning to `Cc1ncc(COP(=O)(O)O)c(C=O)c1O`, the Potency entry in experiment [1], in experiment [2] and in experiment [3] was “inactive” in each case.

Turning to `C#CCN(C)Cc1ccccc1`, the Potency result in experiment [1], in experiment [2] and in experiment [3] was “inactive” throughout.

On to `CCOC(=O)[C@H](CCc1ccccc1)N[C@@H](C)C(=O)N1C(=O)N(C)C[C@H]1C(=O)O`, for which the Potency result in experiment [1], in experiment [2] and in experiment [3] was “inactive” each time.
